Results from the supplement of paper PMC11732987, “Enantioselective OTUD7B fragment discovery through chemoproteomics screening and high-throughput optimisation” (Communications Chemistry, 2025).

Legend:
Experiment in all cases: log2 ratio of Biotin-Ahx-Ub-VS probe labelling (fragment/DMSO); higher = less target engagement (more negative = stronger competition), active = hit call of the paper (q ≤ 0.05, log2 ratio ≤ -1)
Conditions in all cases: compound concentration: 200 uM; treatment time: 3 h
[1] = target: T1, ALG13 (UniProt Q9NP73)
T1 sequence (whole entry): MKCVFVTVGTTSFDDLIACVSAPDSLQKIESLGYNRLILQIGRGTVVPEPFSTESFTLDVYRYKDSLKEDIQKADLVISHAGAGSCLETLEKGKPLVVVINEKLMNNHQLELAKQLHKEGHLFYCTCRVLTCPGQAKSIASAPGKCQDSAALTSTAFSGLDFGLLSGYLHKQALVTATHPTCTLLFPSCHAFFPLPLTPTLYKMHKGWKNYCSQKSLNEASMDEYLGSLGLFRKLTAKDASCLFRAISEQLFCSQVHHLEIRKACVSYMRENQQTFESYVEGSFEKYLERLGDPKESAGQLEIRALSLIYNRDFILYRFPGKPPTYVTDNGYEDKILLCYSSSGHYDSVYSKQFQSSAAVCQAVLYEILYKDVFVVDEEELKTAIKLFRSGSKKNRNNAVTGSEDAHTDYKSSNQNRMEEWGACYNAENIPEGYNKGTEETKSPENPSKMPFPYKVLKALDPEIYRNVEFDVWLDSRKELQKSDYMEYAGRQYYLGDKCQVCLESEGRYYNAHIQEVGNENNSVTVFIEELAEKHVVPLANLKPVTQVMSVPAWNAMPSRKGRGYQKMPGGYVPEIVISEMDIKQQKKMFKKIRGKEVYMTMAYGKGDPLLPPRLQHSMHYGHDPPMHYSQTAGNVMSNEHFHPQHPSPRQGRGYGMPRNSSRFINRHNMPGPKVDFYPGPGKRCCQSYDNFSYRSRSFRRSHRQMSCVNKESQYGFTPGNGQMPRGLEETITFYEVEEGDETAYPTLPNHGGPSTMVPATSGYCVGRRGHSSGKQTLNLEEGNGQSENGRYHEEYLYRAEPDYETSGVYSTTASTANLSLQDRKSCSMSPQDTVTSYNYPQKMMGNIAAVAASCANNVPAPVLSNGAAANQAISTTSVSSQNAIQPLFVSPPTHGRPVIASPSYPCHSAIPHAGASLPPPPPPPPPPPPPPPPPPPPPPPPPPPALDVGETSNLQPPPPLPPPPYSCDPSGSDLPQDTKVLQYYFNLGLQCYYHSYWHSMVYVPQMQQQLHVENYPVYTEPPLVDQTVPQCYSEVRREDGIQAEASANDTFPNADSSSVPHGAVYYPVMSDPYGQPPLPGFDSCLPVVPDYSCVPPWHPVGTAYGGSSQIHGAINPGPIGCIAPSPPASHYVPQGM
Method in brief: (§1)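 Fragment (200 µM) or vehicle was incubated for 3 h with triplicate HEK293T lysate samples of 495 µg, which were then treated with Biotin-Ahx-Ub-VS at 0.5 µM final for 1 h. Labelled DUBs were enriched on NeutrAvidin, digested with LysC and trypsin, and analysed by diaPASEF LC-MS/MS. Values are average log2 fragment/vehicle ratios from an unpaired t-test on global-median-normalised Spectronaut label-free quantities, using proteins with ≥2 unique peptides.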

[2] = target: ATXN3 (UniProt P54252)
Method in brief: as §1

[3] = target: T2, BAP1 (UniProt Q92560)
T2 sequence (whole entry): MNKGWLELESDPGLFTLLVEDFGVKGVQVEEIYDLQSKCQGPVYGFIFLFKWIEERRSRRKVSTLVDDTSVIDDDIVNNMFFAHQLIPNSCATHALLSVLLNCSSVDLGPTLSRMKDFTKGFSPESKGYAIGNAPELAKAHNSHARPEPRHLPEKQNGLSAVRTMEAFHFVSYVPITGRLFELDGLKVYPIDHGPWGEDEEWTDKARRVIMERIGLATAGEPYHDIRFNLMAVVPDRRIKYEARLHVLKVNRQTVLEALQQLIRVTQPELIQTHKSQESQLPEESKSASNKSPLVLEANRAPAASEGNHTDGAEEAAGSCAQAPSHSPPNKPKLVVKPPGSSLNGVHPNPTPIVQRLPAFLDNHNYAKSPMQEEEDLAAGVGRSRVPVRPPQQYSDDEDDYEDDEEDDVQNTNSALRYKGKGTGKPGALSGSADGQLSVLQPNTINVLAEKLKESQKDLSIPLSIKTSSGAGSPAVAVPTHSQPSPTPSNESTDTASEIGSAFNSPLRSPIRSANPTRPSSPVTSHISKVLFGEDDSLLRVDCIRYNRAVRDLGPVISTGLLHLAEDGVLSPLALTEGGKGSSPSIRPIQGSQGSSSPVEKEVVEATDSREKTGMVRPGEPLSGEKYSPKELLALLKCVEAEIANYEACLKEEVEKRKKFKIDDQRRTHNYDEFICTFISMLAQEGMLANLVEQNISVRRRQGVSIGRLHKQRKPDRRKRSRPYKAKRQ
Method in brief: as §1

[4] = target: EIF3F (UniProt O00303)
Method in brief: as §1

[5] = target: EIF3H (UniProt O15372)
Method in brief: as §1

[6] = target: T3, FAM105A (UniProt Q9NUU6)
T3 sequence (whole entry): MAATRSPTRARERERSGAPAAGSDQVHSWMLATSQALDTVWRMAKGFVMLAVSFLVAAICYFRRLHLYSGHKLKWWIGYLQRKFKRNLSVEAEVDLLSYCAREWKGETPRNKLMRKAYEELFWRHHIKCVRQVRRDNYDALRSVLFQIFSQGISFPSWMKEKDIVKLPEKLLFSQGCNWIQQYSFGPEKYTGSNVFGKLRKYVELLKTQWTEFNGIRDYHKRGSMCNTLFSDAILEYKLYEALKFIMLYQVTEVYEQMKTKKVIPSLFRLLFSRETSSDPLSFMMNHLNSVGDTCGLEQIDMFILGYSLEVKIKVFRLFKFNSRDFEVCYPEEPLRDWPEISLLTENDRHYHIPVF
Method in brief: as §1

[7] = target: OTUB1 (UniProt Q96FW1)
Method in brief: as §1

[8] = target: T4, OTUD4 (UniProt Q01804)
T4 sequence (whole entry): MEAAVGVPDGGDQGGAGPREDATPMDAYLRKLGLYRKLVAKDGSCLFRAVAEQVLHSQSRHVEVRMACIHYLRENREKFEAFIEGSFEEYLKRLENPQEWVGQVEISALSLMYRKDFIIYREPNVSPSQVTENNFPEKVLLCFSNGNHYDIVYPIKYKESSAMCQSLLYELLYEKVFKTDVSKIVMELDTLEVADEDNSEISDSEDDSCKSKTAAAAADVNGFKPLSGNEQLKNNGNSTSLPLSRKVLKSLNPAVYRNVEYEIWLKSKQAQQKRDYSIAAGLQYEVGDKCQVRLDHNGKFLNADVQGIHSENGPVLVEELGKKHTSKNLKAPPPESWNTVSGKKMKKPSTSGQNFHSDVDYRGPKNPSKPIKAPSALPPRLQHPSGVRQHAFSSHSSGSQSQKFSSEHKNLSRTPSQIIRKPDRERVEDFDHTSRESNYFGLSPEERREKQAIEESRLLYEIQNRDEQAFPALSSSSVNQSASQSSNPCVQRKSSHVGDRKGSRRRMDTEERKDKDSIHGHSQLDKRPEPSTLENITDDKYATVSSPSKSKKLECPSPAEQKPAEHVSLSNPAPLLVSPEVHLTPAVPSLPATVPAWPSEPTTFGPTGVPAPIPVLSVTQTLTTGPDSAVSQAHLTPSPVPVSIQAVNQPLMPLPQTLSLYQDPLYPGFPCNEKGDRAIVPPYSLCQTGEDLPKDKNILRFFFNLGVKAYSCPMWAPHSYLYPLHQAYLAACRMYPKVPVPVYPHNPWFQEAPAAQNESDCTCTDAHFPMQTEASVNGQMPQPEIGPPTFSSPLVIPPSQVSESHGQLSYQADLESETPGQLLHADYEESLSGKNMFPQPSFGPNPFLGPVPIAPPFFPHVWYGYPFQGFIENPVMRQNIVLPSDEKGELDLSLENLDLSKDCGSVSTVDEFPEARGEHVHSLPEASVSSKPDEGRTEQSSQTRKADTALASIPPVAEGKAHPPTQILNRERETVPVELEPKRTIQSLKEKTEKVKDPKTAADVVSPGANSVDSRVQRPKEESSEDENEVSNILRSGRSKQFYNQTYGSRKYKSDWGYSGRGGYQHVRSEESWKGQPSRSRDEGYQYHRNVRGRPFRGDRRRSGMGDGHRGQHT
Method in brief: as §1

[9] = target: T5, OTUD5 (UniProt Q96G74)
T5 sequence (whole entry): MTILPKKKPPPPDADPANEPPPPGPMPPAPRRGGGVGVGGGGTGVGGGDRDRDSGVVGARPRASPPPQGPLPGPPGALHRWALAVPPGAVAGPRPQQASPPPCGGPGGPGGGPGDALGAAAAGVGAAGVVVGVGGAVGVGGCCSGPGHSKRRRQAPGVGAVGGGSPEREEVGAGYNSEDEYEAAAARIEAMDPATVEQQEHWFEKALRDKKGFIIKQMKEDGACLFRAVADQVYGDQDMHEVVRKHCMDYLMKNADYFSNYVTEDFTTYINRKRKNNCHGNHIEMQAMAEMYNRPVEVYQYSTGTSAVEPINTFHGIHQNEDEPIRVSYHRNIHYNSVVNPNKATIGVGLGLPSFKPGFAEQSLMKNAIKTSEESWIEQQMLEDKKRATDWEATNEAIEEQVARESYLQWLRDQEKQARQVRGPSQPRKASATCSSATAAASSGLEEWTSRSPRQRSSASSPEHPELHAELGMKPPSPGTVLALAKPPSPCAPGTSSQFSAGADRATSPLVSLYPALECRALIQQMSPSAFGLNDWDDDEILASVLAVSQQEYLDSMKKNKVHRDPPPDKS
Method in brief: as §1

Measured: log2 ratio of Biotin-Ahx-Ub-VS probe labelling

EIF3H, sequence (O15372 whole entry): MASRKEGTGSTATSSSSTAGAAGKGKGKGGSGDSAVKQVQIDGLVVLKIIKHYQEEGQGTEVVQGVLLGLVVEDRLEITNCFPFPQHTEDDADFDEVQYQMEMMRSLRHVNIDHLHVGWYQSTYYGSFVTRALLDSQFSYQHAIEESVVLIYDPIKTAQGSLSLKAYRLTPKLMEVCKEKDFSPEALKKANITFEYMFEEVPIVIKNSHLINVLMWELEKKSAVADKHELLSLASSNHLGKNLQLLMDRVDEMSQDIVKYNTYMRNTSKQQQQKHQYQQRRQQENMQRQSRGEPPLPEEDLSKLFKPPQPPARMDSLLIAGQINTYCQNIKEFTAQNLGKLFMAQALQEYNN
ATXN3, sequence (P54252 whole entry): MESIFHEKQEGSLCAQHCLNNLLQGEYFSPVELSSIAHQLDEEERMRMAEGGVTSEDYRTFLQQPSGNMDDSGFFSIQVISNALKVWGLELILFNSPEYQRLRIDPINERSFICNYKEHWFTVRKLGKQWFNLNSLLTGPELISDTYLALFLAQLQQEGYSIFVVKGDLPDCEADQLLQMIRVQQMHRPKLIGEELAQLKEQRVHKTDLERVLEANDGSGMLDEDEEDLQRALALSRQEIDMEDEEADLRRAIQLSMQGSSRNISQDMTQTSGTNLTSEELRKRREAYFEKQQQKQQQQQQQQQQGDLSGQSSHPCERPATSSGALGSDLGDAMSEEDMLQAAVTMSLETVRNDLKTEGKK
EIF3F, sequence (O00303 whole entry): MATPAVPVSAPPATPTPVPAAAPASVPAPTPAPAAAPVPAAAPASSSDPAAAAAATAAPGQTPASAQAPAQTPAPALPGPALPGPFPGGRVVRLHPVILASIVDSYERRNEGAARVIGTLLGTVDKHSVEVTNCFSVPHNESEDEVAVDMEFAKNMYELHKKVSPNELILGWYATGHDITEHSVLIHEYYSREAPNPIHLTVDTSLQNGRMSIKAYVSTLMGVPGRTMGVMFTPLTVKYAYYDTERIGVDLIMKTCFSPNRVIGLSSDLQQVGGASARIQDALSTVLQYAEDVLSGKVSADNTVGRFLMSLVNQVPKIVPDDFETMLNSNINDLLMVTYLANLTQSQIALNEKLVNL
OTUB1, sequence (Q96FW1 whole entry): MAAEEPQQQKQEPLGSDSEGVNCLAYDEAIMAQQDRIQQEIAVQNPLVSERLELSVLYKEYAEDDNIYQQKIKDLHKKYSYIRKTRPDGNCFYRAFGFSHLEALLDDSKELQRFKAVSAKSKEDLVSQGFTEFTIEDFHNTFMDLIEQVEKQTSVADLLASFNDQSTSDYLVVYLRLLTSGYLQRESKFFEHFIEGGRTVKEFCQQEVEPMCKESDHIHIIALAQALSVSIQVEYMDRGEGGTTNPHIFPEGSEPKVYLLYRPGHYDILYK

Cc1ccccc1OCC(=O)N1CCN(C(=O)CCl)CC1
inactive: [1] -0.255 | [2] -0.894 | [3] -0.74 | [4] -0.317 | [5] 0.19 | [6] 0.252 | [7] -0.249 | [8] 0.0744 | [9] -0.161
